# TRHR enhancer-1 – TRH receptor (human) allosteric enhancement; P34981; TRHR cells, fluo-8 calcium fluorescence, EC20 TRH enhancement; enhancement, % at 2 µM; actives 0.66% (n = 360,000); AID 493056; in the data active means enhancement above about 30%; further: 0% is about no effect
#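 Enhancer read-out: after compound pinning and an initial kinetic agonist-mode read, an EC20 of TRH (10 nM final) was injected and fluo-8 calcium signal (Ex 480/Em 530) followed at 1 s/cycle for 100 cycles in TRHR-expressing cells.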
# TRHR agonist-1 – agonists of human TRH receptor. actives 0.18% (n = 360,000). TRHR cells, calcium flux fluo-8, FDSS agonist mode. activation, % at 2 µM. P34981; in the data active means activation above about 30%; further: 0% is about no effect
#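 Steps: seed TRHR cells overnight; add fluo-8 no-wash Ca dye, RT 30 min–1.5 h; record 10 s baseline; pin-transfer compounds; monitor fluorescence 1 cycle/s for the agonist window. Calcium increases flag candidate agonists.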
# TRPML1 blocker – blocks the human TRPML1 channel | TRPML1-inducible cells, Ca2+ dye fluorescence, FDSS; hits give low values; inhibition of EC80 agonist-evoked calcium signal | activity change, negative = inhibition, % (concentration not given with the values) | AID 624415 | actives 0.02% (n = 390,000) | Q9GZU1; in the data active means activity change below about -50%; inconclusive means between about -30% and that limit;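 further: stimulus is agonist 54-4 at its EC80 concentration; on the % scale 0 is the no-effect control and ±100 the full control effect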
# Target sequence (Q9GZU1 whole entry, looked up): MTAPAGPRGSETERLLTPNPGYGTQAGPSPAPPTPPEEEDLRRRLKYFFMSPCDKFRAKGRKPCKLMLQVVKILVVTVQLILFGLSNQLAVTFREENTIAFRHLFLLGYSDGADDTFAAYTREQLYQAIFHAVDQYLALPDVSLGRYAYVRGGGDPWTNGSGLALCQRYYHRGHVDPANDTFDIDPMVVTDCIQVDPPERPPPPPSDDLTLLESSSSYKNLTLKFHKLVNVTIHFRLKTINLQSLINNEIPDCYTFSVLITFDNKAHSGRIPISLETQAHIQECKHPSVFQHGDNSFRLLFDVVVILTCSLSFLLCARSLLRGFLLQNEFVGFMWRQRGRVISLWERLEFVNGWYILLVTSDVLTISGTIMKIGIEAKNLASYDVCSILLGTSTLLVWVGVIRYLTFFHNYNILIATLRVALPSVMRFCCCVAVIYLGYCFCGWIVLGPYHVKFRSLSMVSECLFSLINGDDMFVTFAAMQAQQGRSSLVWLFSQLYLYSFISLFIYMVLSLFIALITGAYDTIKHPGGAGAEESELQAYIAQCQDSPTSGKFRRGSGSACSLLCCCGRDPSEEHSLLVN
#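 Tet-induced TRPML1-DL cells loaded with Ca8 no-wash calcium dye were read kinetically on FDSS. Compound addition was followed by EC80 agonist 54-4 (4 uM final); inhibition was read over 110 s.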
# hERG WT inh – blocks the wildtype human KCNH2 potassium channel; Q12809; U2OS, BacMam KCNH2, thallium flux FluxOr; hits give low values; activity change, % at 1.84 µM; actives 0.37% (n = 340,000); AID 720551;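 active means maximum activity change below -70%; inconclusive means maximum activity change between -70% and -50%; inactive means maximum activity change above -50%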; further: on the % scale 0 is the no-effect control and ±100 the full control effect
#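 U2OS cells were transduced with wild-type KCNH2 virus (2.03 x 10^8 / mL) for 4 h at room temperature, then cultured overnight at 37 C. Thallium flux was read with FluxOr dye. Rate constants were normalized to DMSO controls.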
# TRPML1 ag – agonists of human TRPML1 channel; Q9GZU1; TRPML1-expressing cells, Ca2+ dye fluorescence, FDSS; activation, % (no concentration beside the values); actives 0.12% (n = 410,000); AID 624414; in the data active means activation above about 50%; inconclusive means mostly about 30% to 49%; further: 0% is about no effect
#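 Tetracycline-induced TRPML1-DL cells are seeded and incubated overnight before loading with a no-wash Ca2+ dye and quencher. Agonist activity is taken from the 110 s fluorescence read following compound pin-transfer on an FDSS, before EC80 54-4 challenge.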
# KCNH2 3.1 inh – inhibitors of human KCNH2 3.1 potassium channel isoform; U2OS KCNH2 3.1, thallium flux FluxOr; hits give low values; activity change, % (tested at about 1.8 µM); actives 0.95% (n = 340,000); AID 720553;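 active means maximum activity change below -70%; inconclusive means maximum activity change from -70% to -50%; inactive means maximum activity change above -50%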;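 further: thallium influx rate constant from kinetic fluorescence after stimulation buffer; on the % scale 0 is the no-effect control and ±100 the full control effect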
#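 Virally transduced U2OS (3.1 isoform, 4 h infection in dark at RT) → overnight 37 C → FluxOr + Red40 in HBSS/HEPES, 45 min → stimulation buffer, 2 min kinetic read → rate constant vs DMSO controls.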
# TRHR enhancer-2 – confirmation of human TRH receptor allosteric enhancers; shares compounds with TRHR enhancer-1; TRH receptor cell assay, enhancer confirmation qHTS; activity change, negative = inhibition, % at 46.1 µM; 970 tested, under 10 active;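 further: compound effect scored on response to added TRH at EC20 of 10 nM; 0% is about no effect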
# TRHR agonist-2 – human TRH receptor agonism confirmation; Potency, µM (highest dose often 46.1 µM), inactives show at the top dose activation, most hits filed as activators; TRHR-expressing cells, agonist activation read-out; actives 8% (n = 970); shares compounds with TRHR enhancer-1; further: potency means the concentration at half of the fitted maximal effect; 0% is about no effect; nearly all actives have a fitted effect of over 75% in size
# Starred values were filed as active, the others as inactive; ? = inconclusive; / = no result shown. Shown are actives, neighbours in structure and some others; about 1.7% of the full set was active somewhere. Unless noted, the call rests on the fitted dose curve; in most records, active means well fitted curve in the direction sought with a large enough effect; inconclusive means small, poorly fitted or top-dose-only effect, or another doubt; inactive means no such curve, though single readings can be large; an effect the other way counts as inactive or inconclusive.
SMILES,TRHR enhancer-1,TRHR agonist-1,TRPML1 blocker,hERG WT inh,TRPML1 ag,KCNH2 3.1 inh,TRHR enhancer-2,TRHR agonist-2
COC(=O)C1=NN(C(=O)c2ccc(Cl)cc2)C(O)(c2ccccc2)C1 (centres undefined),-5.8,46.5*,-0.1,-1.0,7.0,-11.8,-6.9,18.4µM*
COC(=O)CN(c1nc(C)cc(OC)n1)S(=O)(=O)c1ccccc1,68.1*,-0.6,-5.7,8.1,2.7,-7.8,-7.2,1.5%
Cc1cccc(NS(=O)(=O)c2cc(C(=O)N3CCCCCC3)ccc2C)c1,-1.5,-0.4,32.0,7.4,0.8,-9.8,/,/
Cc1cccc(C)c1NC(=O)CN1CCN(C/C=C/c2ccccc2)CC1,/,/,/,/,-0.3,/,/,/
O=C(Nc1ccccn1)N1CCOCC1,47.9*,0.3,-4.0,5.4,-0.4,15.5,-1.8,-0.6%
O=C(Nc1cc(C(F)(F)F)ccc1N1CCOCC1)C1CC1,48.7*,-0.1,13.8,-9.0,-0.5,6.0,-9.0,-0.3%
CCCN1C=CC(=CC=C(C#N)C#N)C=C1,-1.3,41.8*,5.8,-5.5,21.4,2.7,-1.3,18.4µM*
COC(=O)C(Cc1c[nH]c2ccccc12)NC(=O)COc1ccc(Cl)cc1Cl (centres undefined),-2.3,-0.9,-19.1,/,3.5,/,/,/
COc1ccccc1N1C(=O)c2cccc3c(N(C)CCO)ccc(c23)C1=O,4.9,61.0*,-4.5,4.1,16.8,8.5,5.4,20.6µM*
OC(COc1ccccc1)CN1CCCCCC1 (centres undefined),42.2*,0.8,-2.4,-3.8,-0.4,-4.7,?,0.7%
Oc1ccc2ccccc2c1/C=N/Nc1nnc(-c2ncc[nH]2)c2ccccc12,12.8,45.6*,-2.9,-8.1,1.9,-16.5,?,23.1µM*
O=C(c1cccc(Cl)c1)N1CCN(CCc2ccccn2)CC1,1.3,0.5,2.0,/,1.4,/,/,/
CCOC(=O)c1[nH]cnc1C(=O)Nc1ccc(C)cc1,51.0*,-0.3,-5.0,1.1,-0.7,-30.6,-1.9,5.2%
CC(C)Cc1ccc(S(=O)(=O)Nc2cccnc2)cc1,58.5*,0.3,4.8,-13.6,1.4,5.8,-5.9,0.6%
CC(C)C(=O)N1CCCC1(C)C(=O)Nc1ccc(-n2cncn2)cc1 (centres undefined),/,/,/,/,-0.2,/,/,/
COc1cc(CNc2ncc(-c3ccc(Br)cc3)n2C)cc(OC)c1O,41.1*,0.4,-6.3,14.4,-0.7,6.1,0.5,5.3%
CCCCN1C(=O)C(CC(=O)NCc2ccco2)CC(C(=O)N2CCCCCC2)=C1C (centres undefined),/,/,/,/,-0.6,/,/,/
O=[N+]([O-])c1ccc(/C=C/C2=NN(c3ccccc3)C(c3ccco3)C2)o1 (centres undefined),-9.4,39.9*,-6.1,-44.7,18.6,-72.9*,-4.8,?
COc1ccccc1C(c1nnnn1CCc1ccccc1)N1CCN(c2ccccc2)CC1 (centres undefined),-2.2,-0.5,5.6,-3.9,2.6,1.0,/,/
O=C(c1cn(CC(=O)N2CCCCC2)c2ccccc12)C1CC1,50.6*,0.2,-5.8,1.0,0.0,-0.6,-1.8,-0.5%
Cn1c(=O)c2sccc2n2c(CCCC(=O)NCc3cccnc3)nnc12,42.1*,0.3,5.0,-25.5,0.9,15.9,-7.1,-0.6%
CC(C)(C)NC(=O)CSc1nc2cccnc2n1C1CCCCC1,51.0*,-0.5,25.5,6.8,2.0,-9.3,-14.0,-0.7%
CCOC(=O)C1CCN(C(=O)Cn2cc(C(=O)C3CC3)c3ccccc32)CC1,2.4,-0.3,3.0,7.3,-0.4,-18.0,/,/
O=C(COc1ccccc1Cl)NCC1(N2CCOCC2)CCCCC1,1.0,-3.0,-22.8,/,4.9,/,/,/
COc1ccc(C2C(C(C)=O)=C(C)N=c3s/c(=C/c4ccc5c(c4)OCO5)c(=O)n32)cc1 (centres undefined),-8.1,38.2*,/,/,/,/,8.0,?
SMILES,TRHR enhancer-1,TRHR agonist-1,TRPML1 blocker,hERG WT inh,TRPML1 ag,KCNH2 3.1 inh,TRHR enhancer-2,TRHR agonist-2
COc1ccc2[nH]c(O)c(N=NC(=N)N)c2c1,61.8*,0.7,-9.2,16.8,0.8,-6.1,1.7,-0.5%
COc1nc(N)nc(CC(=O)C2CC2)n1,62.0*,0.3,-9.9,-1.2,-0.2,-16.4,-2.4,-0.5%
Cc1cc(C)n2nc(C(=O)OCC(=O)Nc3ccc(C)c(S(=O)(=O)N4CCOCC4)c3)nc2n1,/,/,-10.6,-3.1,0.6,-8.8,/,/
O=C(N/N=C/c1cc(Cl)cc(Cl)c1O)c1ccncc1,11.5,40.4*,-8.1,-3.5,17.6,1.7,?,20.6µM*
COc1cccc(Cn2ncc3c4sc(C)cc4n(C)c3c2=O)c1,-2.1,-2.0,/,/,/,/,/,/
CN1C(=O)Cc2cc([S+](=O)([O-])N3CCN([S+](=O)([O-])c4c(F)cccc4F)CC3)ccc21,-1.9,1.3,/,/,/,/,/,/
CCC1CN(C(=O)Nc2cc(C)ccc2OC)c2cc(Cl)ccc2O1 (centres undefined),-4.3,-0.4,17.9,/,2.7,/,/,/
CCOC(=O)C1=C(C)NC(=O)NC1c1cc(Br)c(O)c(OC)c1 (centres undefined),1.9,0.9,-9.5,1.4,-1.0,15.9,/,/
COCCc1ccc(OC2(C)CCN(Cc3cccc(OCOC)c3)C2)cc1 (centres undefined),/,/,/,/,-1.0,/,/,/
Cc1cc(F)ccc1S(=O)(=O)NCC(c1cccnc1)N1CCc2ccccc21 (centres undefined),-5.3,-0.1,-2.2,15.4,4.1,12.4,/,/
COc1ccc(N(C(C)C(=O)N(C)Cc2ccccc2)S(C)(=O)=O)cc1 (centres undefined),50.4*,0.1,/,6.1,/,-0.4,1.2,-0.3%
CN(C)C=Nc1nonc1-c1ccccc1,-0.6,0.2,-2.5,-11.7,-1.1,-14.4,/,/
CC1=C2C3OC(=O)C(C)C3CCC2(C)C=CC1=NO (centres undefined),/,/,-4.4,-5.3,-0.5,-9.2,/,/
COC(=O)c1cc(S(=O)(=O)N2c3ccccc3CC2C)cn1C (centres undefined),-2.9,-1.1,2.3,21.1,0.7,4.1,/,/
O=C1CC(c2cccs2)Sc2nc3ccccc3n21 (centres undefined),-12.2,-0.9,5.2,-23.3,-1.0,-17.1,/,/
CCn1c(CNC(=O)COc2ccc(C(C)C)cc2)nnc1SCC(=O)Nc1cc(F)ccc1C,41.2*,-1.5,-11.9,1.1,1.4,-6.6,-2.5,3.0%
COc1cc(C)nc(N(Cc2ccccc2)S(=O)(=O)c2ccccc2)n1,-2.6,-0.2,42.6,-1.3,2.2,-14.0,/,/

# Screening data: PubChem, National Center for Advancing Translational Sciences (NCATS)
